Screens from PubChem BioAssay.
Only some compounds are listed: those with a hit (about 4.1% of all), similar ones and a draw of the others.
Gli-Sufu block = Gli-Sufu pathway antagonists, primary screen, luciferase luminescence, Sufu-KO-LIGHT cells, uHTS | AID 588413, 2011 | Sufu-KO-LIGHT fibroblasts, Gli luciferase reporter luminescence | inhibition, % at 5 µM | 340,000 tested, 0.74% active;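 active = inhibition above about 55%, limit read from the data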;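 note: 0% = DMSO-treated cells and 100% = wells with medium but no cells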
KLF5 inh = KLF5 expression inhibitors, primary screen, DLD-1 cells, luminescence. 290,000 tested, 0.23% active. inhibition, % at 5 µM. DLD-1 KLF5 promoter-luciferase reporter;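 active = inhibition above a per-plate limit of that plate's mean compound inhibition plus 3 SD, cut at about 60% in these data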;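 note: 0% = DMSO wells and 100% = LY294002 at 200 µM; higher means less KLF5 promoter-driven luciferase light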
Jurkat NFkB inh = inhibitors of induced NF-kB luciferase reporter, primary screen, TCR NF-kB activation inhibitor project, cell-based, luminescence, uHTS; 330,000 tested, 0.53% active; inhibition, % at 4 µM; Jurkat, PMA/ionomycin-induced NF-kB luciferase reporter; AID 435003, 2010; in the data active = inhibition above about 50%
Mdm2-MdmX inh = inhibitors of human Mdm2-MdmX association, primary screen, cell-based, luminescence, split luciferase, SaOS-2, uHTS; Protein Mdm4 (Homo sapiens) + E3 ubiquitin-protein ligase Mdm2 (Homo sapiens), …; SaOS-2 split-luciferase Mdm2/MdmX complementation; inhibition, % at 8 µM; 330,000 tested, 3% active; AID 485346, 2010;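 active = inhibition of at least 50% at 8 µM in the primary screen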
Target sequence (O15151 whole entry, looked up): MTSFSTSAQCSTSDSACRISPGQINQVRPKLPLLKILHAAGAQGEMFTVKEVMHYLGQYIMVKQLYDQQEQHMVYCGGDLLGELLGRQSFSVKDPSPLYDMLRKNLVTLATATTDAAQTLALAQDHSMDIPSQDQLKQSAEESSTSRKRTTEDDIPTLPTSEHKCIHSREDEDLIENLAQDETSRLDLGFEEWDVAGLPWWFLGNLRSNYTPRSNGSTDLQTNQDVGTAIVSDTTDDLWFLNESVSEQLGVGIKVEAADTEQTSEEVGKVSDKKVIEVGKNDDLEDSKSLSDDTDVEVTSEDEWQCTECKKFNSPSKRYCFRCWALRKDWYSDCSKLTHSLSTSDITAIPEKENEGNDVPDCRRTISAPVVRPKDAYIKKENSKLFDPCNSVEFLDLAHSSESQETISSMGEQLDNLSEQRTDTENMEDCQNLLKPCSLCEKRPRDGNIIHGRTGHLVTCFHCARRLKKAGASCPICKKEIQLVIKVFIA
Target sequence (Q00987 whole entry, looked up): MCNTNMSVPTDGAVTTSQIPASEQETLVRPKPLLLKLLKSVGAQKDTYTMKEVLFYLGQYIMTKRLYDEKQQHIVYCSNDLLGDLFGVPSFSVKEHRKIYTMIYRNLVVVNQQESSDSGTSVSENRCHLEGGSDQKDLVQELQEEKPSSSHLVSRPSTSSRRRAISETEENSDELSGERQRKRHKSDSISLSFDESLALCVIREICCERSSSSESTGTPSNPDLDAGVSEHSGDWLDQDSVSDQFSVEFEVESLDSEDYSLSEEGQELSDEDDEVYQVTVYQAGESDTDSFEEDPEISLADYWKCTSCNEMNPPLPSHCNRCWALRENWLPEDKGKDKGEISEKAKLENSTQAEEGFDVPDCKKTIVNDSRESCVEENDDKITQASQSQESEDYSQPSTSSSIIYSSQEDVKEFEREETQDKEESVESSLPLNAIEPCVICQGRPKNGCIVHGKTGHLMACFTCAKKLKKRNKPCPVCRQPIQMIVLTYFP
697 NFkB inh = inhibitors of PMA/ionomycin-induced NF-kB reporter, 697 cells, primary screen, B-cell NF-kB inhibitor project, cell-based, luminescence, uHTS; 697 B-cell NF-kB luciferase reporter, 16 h; inhibition, % at 4 µM; 330,000 tested, 0.33% active; AID 435022, 2010; in the data active = inhibition above about 35%
aSyn 5UTR inh = MLPCN primary screen, SNCA 5' untranslated region | AID 1813, 2009 | inhibition, % (tested at 7.5 µM) | 300,000 tested, 0.82% active | alpha-synuclein 5'UTR reporter, inhibitor activity; in the data active = inhibition above about 60%; inconclusive = no clear call, values can overlap the other calls;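 note: H4 neuroglioblastoma cells stably carrying SNCA 5'UTR luciferase fusion; 0% = DMSO wells and 100% = positive control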
Mdm2 MdmX conf = Mdm2-MdmX complex disruptors, retested hits, confirmation, luminescence, single concentration; shares compounds with Mdm2-MdmX inh; Mdm2-MdmX binding, luminescent assay; inhibition, % at 8 µM; 10,000 tested, 55% active; AID 489028, 2010; in the data active = inhibition above about 40%
FLuc counter = full-length luciferase signal inhibition, confirmation, counter-screen for Mdm2/MdmX interaction inhibitor project, cell-based, single concentration, SaOS-2; SaOS-2 full-length luciferase counterscreen, luminescence; inhibition, % at 8 µM; 6,200 tested, 77% active; AID 504607, 2011; shares compounds with Mdm2-MdmX inh;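 active = mean inhibition at 8 µM reaching about 37%, which flags the compound as non-specific, limit read from the data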;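 note: p53-null SaOS-2 cells with luciferase driven by a doxycycline-inducible promoter; compound on cells about two nights before reading with doxycycline added after day one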
Numbers without * were called inactive; u = inconclusive; x = not tested or not shown.

SMILES	Gli-Sufu block	KLF5 inh	Jurkat NFkB inh	Mdm2-MdmX inh	697 NFkB inh	aSyn 5UTR inh	Mdm2 MdmX conf	FLuc counter
N#Cc1cc(C(=O)c2cc(Cl)ccc2O)cn(-c2ccccc2)c1=O	-3	-20	-15	4	1	28	x	x
Cc1ccc(OCCCC(=O)NNC(=O)c2ccccn2)cc1	1	x	9	52*	4	x	44*	45*
N#Cc1sc2nccc(Nc3ccccc3)c2c1N	-10	x	33	92*	-18	15	78*	49*
Cc1cccc(CS(=O)(=O)c2nnc([C@H](Cc3ccccc3)NC(=O)OC(C)(C)C)o2)c1	3	2	24	97*	-4	-12	56*	54*
Cc1cccc(Cn2cc(/C=C/[N+](=O)[O-])c3ccccc32)c1	-5	-46	16	58*	6	34	15	x
Cc1c(C(=O)Nc2cc(S(=O)(=O)N3CCOCC3)ccc2N2CCN(C)CC2)oc2ccccc12	2	4	6	56*	5	21	39	65*
Cc1ccc2c(c1)C(=O)C(=O)N2CCOc1ccccc1	45	-38	0	65*	-27	-50	46*	95*
Cc1cc2oc(=O)cc(Cn3ncc(Cl)c(Cl)c3=O)c2cc1Cl	-4	-22	28	96*	-7	3	98*	54*
CC(/C=N/NC(=O)c1cc(-c2ccncc2)nc2ccccc12)=C\c1ccco1	50	-21	-21	63*	-7	86*	62*	97*
COc1ccc(Nc2ccc(OC)cc2)cc1	-8	-36	20	22	6	-105	x	x
C=C(C(=O)c1ccccc1)C(CC(=O)c1ccccc1)c1ccccc1 (centres undefined)	23	-12	14	101*	-49	37	99*	55*
CCn1nc(C)c(CN2CCC(Oc3ccc(C(=O)N4CCCC4)cc3)CC2)c1C	46	-20	10	5	-16	-17	x	x
COc1ccc(-c2cc(CCCC(=O)NCCc3ccc(OC)cc3OC)no2)cc1	-4	0	5	5	16	0	x	x
CN(C)c1ccc(S(=O)(=O)N2CCCCC2)cc1NC(=O)COc1ccccc1F	-4	-15	-4	0	-14	20	x	x
COC(=O)[C@H]1[C@H]2C[C@@H]3c4[nH]c5cc(OC)ccc5c4CCN3C[C@H]2C[C@@H](OC(=O)c2ccc(N)cc2)[C@@H]1OC	-8	-7	-2	14	20	17	x	x
COC(=O)N/N=C\c1c(C)nn(-c2ccccc2)c1Cl	-27	-35	-15	-26	-30	-54	x	x
CCCCCCC[C@@H](C/C=C/CCC(=O)N(C)C/C(=C/Cl)C/C(=C\C(=O)N1C[C@H](O)CC1=O)OC)OC	-4	x	-6	40	-25	x	x	x
Cc1ccc(NC(=S)N=Nc2c(O)n(C)c3ccc(S(=O)(=O)N4CCOCC4)cc23)cc1C	25	8	-2	52*	-22	77*	41*	48*
CC(=O)Nc1nonc1-c1nc2ccccc2n1Cc1ccccc1	11	-13	13	70*	-11	45	66*	118*
COCCN(C(=O)CSc1n[nH]c(-c2ccccc2)n1)c1c(N)n(CC(C)C)c(=O)[nH]c1=O	4	x	-10	2	-15	4	x	x
Oc1c(N=NC(=S)Nc2ccccc2F)c2ccccc2n1Cc1cccc(Cl)c1	29	12	7	59*	16	48	30	x
CCc1ccccc1NC(=O)c1ccc(CN2CCC(Cc3ccccc3)CC2)cc1	-6	-11	17	51*	-18	-21	36	76*
Nc1ccccc1/C=C/c1ccccc1N	-53	x	x	x	x	x	x	x
C=CC[C@H](CC(=O)NCCO)C(=O)NC[C@@H](OC(=O)[C@@H](CC=C)Cc1ccc(F)cc1)c1ccccc1	-4	x	-1	26	-19	x	x	x
Cc1nc(SCC(=O)NNC(=O)c2cccs2)[nH]c(=O)c1C	0	-18	0	-3	17	-3	x	x
SMILES	Gli-Sufu block	KLF5 inh	Jurkat NFkB inh	Mdm2-MdmX inh	697 NFkB inh	aSyn 5UTR inh	Mdm2 MdmX conf	FLuc counter
CCCCCCOc1ccc(/C(C)=N/NC2=NCCN2)cc1	21	-14	49	90*	-57	-46	31	x
O=C(CN1C(=O)NC(c2ccccc2)(c2ccccc2)C1=O)c1c[nH]c2ccccc12	x	-7	8	23	0	-33	x	x
CCCc1cc(=O)oc2cc(C)cc(OC(C)C(=O)NCCN3CCOCC3)c12 (centres undefined)	18	-9	5	9	1	3	x	x
COCCn1c(SCC(=O)Nc2ccc(F)cc2F)nc2c([nH]c3ccccc32)c1=O	4	-4	-14	55*	-13	11	53*	14
COc1cc(/C=N/NC(=O)c2cccnc2)ccc1OC(=O)c1ccc([N+](=O)[O-])cc1	2	-22	-2	-11	24	-6	x	x
CCN(CC)CCN(C(=O)Cn1nnc(-c2ccc(OC)c(OC)c2)n1)C(C(=O)NC1CCCC1)c1ccc(F)cc1 (centres undefined)	-2	-20	8	75*	2	-5	25	x
Cc1onc(C(=O)N2CCC(Cc3ccccc3)CC2)c1[N+](=O)[O-]	6	-27	-7	82*	13	-16	6	x
CC(C)(C)[C@H]1C=C(C(=O)NCc2nc3ccccc3[nH]2)O[C@@H](OCc2ccc(CO)cc2)C1	2	x	7	53*	-7	4	54*	93*
O=C(O)c1ccc(Nc2cc(Cl)c3nonc3c2[N+](=O)[O-])cc1	5	-15	-16	-21	15	-37	x	x
Cc1ccc(C(=O)OCn2ncc(Cl)c(Cl)c2=O)cc1	3	8	14	90*	1	43	100*	1
Cc1ccc(S(=O)(=O)N(C)C)cc1NC(=O)CCc1ccccc1	-2	1	-4	-25	-5	15	x	x
Cc1c(C(=O)Nc2cccc([N+](=O)[O-])c2)cnn1-c1ccccc1	x	-154	-86	-54	-102	-137	x	x
O=C(NC1CCCCC1)C(c1ccc(F)cc1)N(CCc1ccccc1)C(=O)CN1C(=O)c2ccccc2S1(=O)=O (centres undefined)	-2	7	x	x	x	28	x	x
